# Screens as filed in PubChem.
# A selection: hits, their analogues and other compounds. The true share with any hit is near 8.3%.
# FMDV antiviral: antivirals against foot and mouth disease virus. 1.2% of 410,000 active. Potency, µM (top dose mostly 57.9 µM), for the others: at the highest dose activity change, negative = inhibition, hits mostly inhibitors. FMDV antiviral cell-based qHTS; calls by dose curve; tested in HEK293T cells; also: read-out not given here; potency is read from the fitted curve at half-maximal effect; nearly all actives have a fitted effect of over 45% in size
# FBPA Giardia inh: inhibitors of Giardia lamblia fructose-1,6-bisphosphate aldolase | purified Giardia FBPA | Potency, µM (top dose mostly 59.6 µM), for inactives: top-dose activity, negative = inhibition, most hits filed as inhibitors | 0.71% of 290,000 active | AID 2451; also: potency is read from the fitted curve at half-maximal effect; nearly all actives have a fitted effect of over 55% in size
# Target sequence (A8B2U2 whole entry, looked up): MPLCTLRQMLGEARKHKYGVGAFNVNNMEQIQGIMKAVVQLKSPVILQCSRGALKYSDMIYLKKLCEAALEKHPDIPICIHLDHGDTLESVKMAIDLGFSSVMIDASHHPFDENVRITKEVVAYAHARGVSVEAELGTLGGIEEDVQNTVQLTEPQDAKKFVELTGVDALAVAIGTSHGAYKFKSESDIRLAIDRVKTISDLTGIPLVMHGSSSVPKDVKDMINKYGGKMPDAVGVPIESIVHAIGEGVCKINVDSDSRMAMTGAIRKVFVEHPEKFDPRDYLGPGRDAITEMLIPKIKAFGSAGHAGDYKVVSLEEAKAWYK
#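 40 nM FBPA preincubated 10 min at RT with compound (up to 57.5 uM final), then substrate plus GAPDH/TPI/NAD/arsenate coupling and diaphorase/resazurin added. Fluorescence read after 20 min at RT, 525/598 nm.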
# HCMV inh: human cytomegalovirus inhibition; AID 1259415; 4.5% of 410,000 active; HFF cells, HCMV-luciferase reporter, 72 h; active compounds read low; activity change, negative = inhibition, % at 57.5 µM; in the data active = activity change below about -60%; inconclusive = no clear call, values can overlap the other calls; inactive = above about -39%
#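 Inhibition of viral replication was scored as loss of reporter luminescence in HFFs infected with HCMV-luciferase (MOI 1 PFU/cell) for 72 h; compounds tested at 2 doses, normalized to buffer and Salinomycin controls.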
# HCV inh: HCV inhibition | Huh7.5.1 HCVcc-Cre infection, luciferase reporter, 44 h | Potency, µM (titrated, usually from 41.8 µM), for inactives: at the highest dose activity change, negative = inhibition, most hits filed as inhibitors | 3.4% of 340,000 active | AID 651820; also: potency is read from the fitted curve at half-maximal effect
#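 After 44 h co-culture of compound, cells and HCVcc-Cre (~0.5 moi), substrate is added for 15 min at room temperature and luciferase measured over 15 sec. Cells were seeded at 1,000/well and pre-cultured 4 h.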
# Lassa entry inh: inhibitors of Lassa virus binding or cell entry. 1.2% of 300,000 active. Potency, µM (highest dose often 37.9 µM), inactives show at the highest dose activity change, negative = inhibition, hits mostly inhibitors. Lassa virus pseudotype entry inhibition, cell reporter; calls by dose curve; tested in HEK293 cells; also: potency is read from the fitted curve at half-maximal effect; nearly all actives have a fitted effect of over 50% in size
# MARV entry inh: inhibitors of Marburg virus binding or cell entry. Marburg virus pseudotyped entry inhibition, cell reporter. Potency, µM (highest dose often 37.8 µM), without a hit: at the highest dose activity change, negative = inhibition, actives largely listed as inhibitors. 1.8% of 300,000 active. AID 540276; calls by dose curve; tested in HEK293 cells; also: potency is read from the fitted curve at half-maximal effect
# Active calls of the source: *; ? = inconclusive; · = no result given; + = active, no number; ! = a repeat was not active; [ ] = another dose, or the depositor's remark. Unless noted, calls follow the shape of the dose curve; as a rule, active = well fitted curve in the direction sought with a large enough effect; inconclusive = small, poorly fitted or top-dose-only effect, or another doubt; inactive = no such curve, though single readings can be large; an effect the other way counts as inactive or inconclusive. % is scaled to controls: 0 for no effect and ±100 for the full control effect.
SMILES,FMDV antiviral,FBPA Giardia inh,HCMV inh,HCV inh,Lassa entry inh,MARV entry inh
Cc1ccc(-n2ncc(C(=O)Nc3ccc(Cl)cc3)c2C2CCNCC2)cc1C,-23%,-3%,-70*,?,?,?
Cc1ccc(CNC(=O)c2ccc3c(c2)nc(C)n3-c2cccc(F)c2)cc1,9%,·,-77*,·,1%[46.1 µM],·
Cc1ccc(S(=O)(=O)NCCSc2nnnn2-c2ccc(C(N)=O)cc2)cc1,-1%,3%,-39,-1%,·,-3%
Cc1cccc(C(=O)Nc2ccc(C(=O)OCc3cc(=O)n4c(C)csc4n3)cc2)c1,19%,·,2,·,-17%[46.1 µM],·
O=C(Nc1ccc(C(=O)N2CCOCC2)cc1)c1cc(-c2cccnc2)nc2ccc(Cl)cc12,?,-1%,-69*,7.9µM*,?,-5%[46.1 µM]
O=C(O)c1cccc(NS(=O)(=O)c2ccc(S(=O)(=O)N3CCOCC3)cc2)c1,-16%,8%,-76*,10%,·,·
CCN(CC)c1ccc(NC(=O)CSc2nc(-c3cccs3)cc(C(F)(F)F)n2)cc1,-16%,·,7,·,0%[46.1 µM],-2%[46.1 µM]
CCOC(=O)c1ccccc1NC(=O)Cn1ncc2c([nH]c3ccccc32)c1=O,-2%,·,-2,·,-20%[46.1 µM],·
Cc1ccc(-c2cc(-c3ccc(C)cc3)[n+](C)o2)cc1,?,-1%,-103*,8.9µM*,12µM*,3.5µM*
CC(C)(C)c1ccc(C2=NC(C)(C)N(CC(=O)Nc3ccc(F)c(F)c3)C2=O)cc1,-11%,·,10,·,-8%[46.1 µM],10%[46.1 µM]
CNC[C@@H](CC1CCCCC1)NC[C@H](CC(C)C)NCCc1cccc(C(F)(F)F)c1,?,17%,-99*,?,·,·
O=c1n(Cc2cc3c(cc2Cl)OCO3)c(=O)n2n1CC[C@H]1/C(=N\OC[C@@H](O)COCc3ccco3)[C@H]3O[C@@H]3[C@@H](O)[C@@H]12,·,0%[12.9 µM],·,·,·,·
Cc1ccc2nc(/C(C#N)=C\c3cc(C)n(-c4cccc([N+](=O)[O-])c4)c3C)[nH]c2c1,-20%,0%,-12,2.2µM*,?,?
Cc1ccc(S(=O)(=O)N[C@H]2COC(=O)C/C=C\[C@@H](C)COC(=O)C/C=C\[C@@H]2C)cc1,·,2%[12.9 µM],·,·,·,·
COc1cc(CN2CCc3nc(N4CCN(c5ccccn5)CC4)ncc3C2)cc(OC)c1OC,?,·,-63*,·,?,·
Cc1cccc(NC(=O)c2c(N)sc3c2CCC(C)C3)c1 (stereo unspecified),42%,·,-29,·,4%[46.1 µM],?
CCNC(=O)NC1c2ccccc2CSc2ccccc21 (stereo unspecified),-23%,·,-12,9%,-22%[46.1 µM],?
COc1ccc(-c2cc(=O)oc3c(C)c(O)ccc23)cc1,-23%,0%,-72*,-6%,·,·
CC(C)N(C(=O)[C@H]1CC(CC(=O)NCCC2=CCCCC2)C(=O)N2CCc3c([nH]c4ccccc34)[C@]12C)C(C)C (stereo partly specified),-24%,·,-3,0.56µM*,·,·
CCOc1ccc(Cc2c(C)[nH]c3ccc(C(=O)O)cc3c2=S)cc1,-11%,?,-79*,14%,?,-5%
CCOc1cc2c(cc1/C=C1/NC(=O)N(CC(=O)OC)C1=O)OCO2,-30%,0%,23,10µM*,-5%,-11%[46.1 µM]
O=C(Nc1ccc(-n2ccc(C(F)(F)F)n2)cc1)Nc1cccc(Cl)c1,·,2%,-84*,·,·,·
CCCN(CCC)CCc1ccc(O)c(O)c1,-9%,-16%,·,·,24%,1µM*!
Nc1ncc(-c2nnnn2-c2ccc(Cl)cc2)c(-c2ccc(Cl)cc2)n1,-12%,1%,-31,?,?,?
CC(=O)c1ccc(NC(=O)c2nc(-c3ccccc3)n(-c3ccc(Cl)cc3)n2)cc1,?,·,7,·,-9%[46.1 µM],12%[46.1 µM]
SMILES,FMDV antiviral,FBPA Giardia inh,HCMV inh,HCV inh,Lassa entry inh,MARV entry inh
c1ccc(-c2noc(-c3ccc4c(c3)OCO4)n2)cc1,14µM*,4%,0,1%,?,?
CN(C(=O)c1cnc(N2CCN(c3ncccn3)CC2)c2ccccc12)c1ccc(Cl)cc1,20µM*,-30%,?,?,?,?
CCSc1nnc(NC(=O)COc2ccccc2[N+](=O)[O-])s1,?,6%,-87*,10%,18%[46.1 µM],?
Cc1ccc(/C=N/NC(=O)c2cccc(S(=O)(=O)Nc3ccccc3Cl)c2)o1,2%,-8%,-17,38%,7%,7%
CCC(C)[C@H](NC(=O)OC(C)(C)C)C(=O)N/N=C/C1=Cc2ccccc2OC1 (stereo partly specified),12%,3%,?,3%,?,?
CCN1CCN(c2ncnc3sc4c(c23)CCC(C)C4)CC1 (stereo unspecified),-8%,14%,-20,?,·,·
CSCC[C@H](NC(=O)[C@H](CC(C)C)NC(=O)[C@@H]1CCCN1C(=O)[C@H](Cc1ccccc1)NC(=O)[C@H](Cc1ccccc1)NC(=O)[C@@H]1CCC(=O)N1)C(N)=O,·,0%,·,·,·,·
COc1cccc(-c2cc(N3CCN(C(=O)c4ccoc4)CC3)n3nc(-c4cccc(Cl)c4)cc3n2)c1,-29%,·,-94*,·,·,·
CCOc1ccccc1CNC(=O)Cn1nc(C)c2c(C)n(-c3ccc(C)cc3)nc2c1=O,16µM*,0%,·,2.8µM*,·,·
Cc1ccc(NC(=O)c2cc3ccccn3n2)cc1F,-10%,·,90,·,3%[46.1 µM],·
COc1ccccc1C(=O)NNC(=S)NC(=O)c1cccs1,·,·,-78*,·,·,·
CCOc1ccc(NC(=O)c2ccc3c(c2)N(Cc2ccc(F)cc2)C(=O)CS3=O)cc1 (stereo unspecified),-16%,-5%,-5,-2%,·,-1%
C[C@@]12CCC(O)C[C@H]1CCc1ccccc12 (stereo partly specified),2%,?,·,·,·,·
CCOc1ccc(NC(=O)c2ccc3[nH]c(C)cc(=O)c3c2)cc1,6%,·,-2,·,-10%[46.1 µM],-20%[46.1 µM]
Clc1ccc(-c2c[n+](Cc3ccc(Cl)c(Cl)c3)c3n2CCC3)cc1,·,1%,·,4%,·,·
Cc1ccc(CNc2ncnc3sc(C(=O)N4CCCC(C(N)=O)C4)c(C)c23)o1 (stereo unspecified),-20%,·,·,·,·,·
COc1ccc([C@@H]2[C@@H](C(=O)N3CCOCC3)CC(=O)N2C(=O)/C=C/c2ccccc2)cc1,·,·,-29,·,·,·
CCC1CCCCN1CCCNC(=O)c1ccc2c(c1)N(Cc1cccc(C)c1)C(=O)c1ccccc1S2(=O)=O (stereo unspecified),-3%,·,-64*,·,?,?
CNC[C@@H]1OCc2cnnn2CCCC(=O)N([C@@H](C)CO)C[C@H]1C,·,·,-13,·,·,·
C[C@@H]1/C=C\CC(=O)OC[C@H](C)C(=O)N[C@@H](C)C(=O)OC1,·,1%[12.9 µM],·,·,·,·
C=CC[C@@H]1C=C[C@@H](O/N=C\C[C@@H]2C=C[C@H](OC(C)=O)[C@H](COC(C)=O)O2)[C@@H](CO)O1,·,0%[12.9 µM],·,·,·,4%[14.2 µM]
